Assay results from PubChem BioAssay (NCATS).
Results filed as inconclusive are left out. Activity calls are given as the source filed them. Calls follow the shape of the dose curve; as a rule, active = well fitted curve in the direction sought with a large enough effect; inconclusive = small, poorly fitted or top-dose-only effect, or another doubt; inactive = no such curve, though single readings can be large; an effect the other way counts as inactive or inconclusive.

Assays:
[1] = Cell Viability - LYMP2-003 (AID 965);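 also: cells exposed to compounds for 24 h before reading; nearly all actives have a fitted effect of over 50% in size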
Procedure, shortened: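 Seed 2500 lymphoblastoid cells/well; incubate 5 hr, 37 C; add compounds; incubate 24 hr, 37 C; add CellTiter-Glo, 30 min RT; read luminescence. AC50 from Hill fit.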

[2] = Cell Viability - LYMP2-004 (AID 966); also: nearly all actives have a fitted effect of over 65% in size
Procedure, shortened: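 Viable-cell number estimated from ATP luminescence (CellTiter-Glo) in 2500 human lymphoblastoid cells/well after 24 hr at 37 C with compound. AC50 fitted to the standard Hill equation.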

[3] = Cell Viability - LYMP2-005 (AID 967);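 also: series mostly up to about 92 µM; cells exposed to compound for 24 h at 37 °C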
Procedure, shortened: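 Acute cytotoxicity is scored as a concentration-dependent drop in intracellular ATP in human lymphoblastoid LYMP2-005 cells after 24 h compound treatment. ATP is quantified by luciferase luminescence, and AC50 is derived by Hill-equation modelling.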

[4] = Cell Viability - LYMP2-009 (AID 968);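 also: cells exposed to compound for 24 h at 37 °C; nearly all actives have a fitted effect of over 55% in size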; also: potency is read from the fitted curve at half-maximal effect
[5] = Cell Viability - LYMP2-011 (AID 969);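 also: cells exposed to compound for 24 hours; nearly all actives have a fitted effect of over 60% in size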; also: potency is read from the fitted curve at half-maximal effect
Procedure, shortened: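 Cells seeded at 2500 per well rest 5 hr before compound addition, then incubate 24 hr at 37 C. CellTiter-Glo reagent is added for 30 min at room temperature before luminescence detection.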

[6] = Cell Viability - LYMP2-013 (AID 970);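 also: cells exposed to compound for 24 h at 37 °C; nearly all actives have a fitted effect of over 55% in size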; also: potency is read from the fitted curve at half-maximal effect
Procedure, shortened: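 In complete culture medium, human lymphoblastoid cells were dosed for 24 hr at 37 C, with tetraoctylammonium bromide (6.4pM to 92 uM) as positive control. Viability reflects luciferase-based ATP signal; AC50 derived from concentration-response curves.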

[7] = Cell Viability - LYMP2-015 (AID 971); also: nearly all actives have a fitted effect of over 55% in size
Procedure, shortened: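 AC50 values reflect Hill-model fits of ATP-based luminescence (CellTiter-Glo) from a human lymphoblastoid line, 2500 cells/well, treated 24 hr at 37 C.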

[8] = Cell Viability - LYMP2-019 (AID 973);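 also: cells exposed to compound for 24 h at 37 °C; nearly all actives have a fitted effect of over 55% in size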
Procedure, shortened: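 AC50 values come from Hill-equation modelling of qHTS concentration-response curves, where viability is measured as luciferase-based ATP luminescence in the lymphoblastoid line after 24 hr compound exposure in complete culture medium.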

[9] = Cell Viability - LYMP2-021 (AID 974); also: potency is read from the fitted curve at half-maximal effect
Procedure, shortened: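 In qHTS format, compounds are tested against 2500 lymphoblastoid cells per well for 24 h; viable cell number is inferred from ATP-driven luciferase light, and Hill-equation fitting yields AC50 values.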

[10] = Cell Viability - LYMP2-023 (AID 975); also: potency is read from the fitted curve at half-maximal effect
Procedure, shortened: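 In this qHTS, ATP-based luciferase luminescence (CellTiter-Glo) is quantified in human lymphoblastoid cells after 24 hr compound treatment at 37 C; tetraoctylammonium bromide serves as positive control. Concentration-response curves are Hill-fitted to give AC50.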

Measured: Potency

C[C@]12C[C@H](O)[C@H]3[C@@H](CCC4=CC(=O)CC[C@@]43C)[C@@H]1CC[C@@H]2C(=O)CO
inactive: all assays above

Oc1cccc(O)c1
not listed: [2]
inactive: all other assays above

NC(=O)c1ncn([C@@H]2O[C@H](CO)[C@@H](O)[C@H]2O)n1
not listed: [8]
inactive: all other assays above

CCCCCCCCCCCCOS(=O)(=O)O
inactive: all assays above

O=C1c2c(O)cccc2Cc2cccc(O)c21
not listed: [3]
inactive: all other assays above

NCCNCCNCCN
inactive: all assays above

CC12CCC(CC1)C(C)(C)O2
not listed: [2]
inactive: all other assays above

Cc1c(O)cccc1C(=O)N[C@@H](CSc1ccccc1)[C@H](O)CN1C[C@H]2CCCC[C@H]2C[C@H]1C(=O)NC(C)(C)C
active: [4] 50.1 µM | [5] 50.1 µM | [6] 50.1 µM | [9] 50.1 µM | [10] 50.1 µM

COc1ccccc1O
inactive: all assays above

CCCCOC(=O)c1ccc(O)cc1
inactive: all assays above

[Cl][In]([Cl])[Cl]
inactive: all assays above

Cc1cc2nc3c(=O)[nH]c(=O)nc-3n(C[C@H](O)[C@H](O)[C@H](O)CO)c2cc1C
inactive: all assays above

Cc1cc(CC(=O)O)n(C)c1C(=O)c1ccc(Cl)cc1
inactive: all assays above

O=C1O[C@H]([C@@H](O)CO)C(O)=C1O
inactive: all assays above

CN(C)CCC=C1c2ccccc2CCc2ccccc21
inactive: [1]

NCCNCCNCCNCCN
inactive: all assays above

Nc1ccc(S(=O)(=O)Nc2nccs2)cc1
not listed: [8]
inactive: all other assays above

NC(=O)N/N=C/c1ccc([N+](=O)[O-])o1
inactive: [2] | [3] | [6] | [9]

CC1(C)[C@@H]2CC[C@@]1(C)C(=O)C2
not listed: [3]
inactive: all other assays above
